Measured values: PubChem BioAssay

assay: S. cerevisiae RM11-1a growth modifiers, primary screen, strain RM11-1a, OD600, basal, 24 h (AID 1177); conditions: OD600, 24 h, higher = more signal, called active from +8 up or from −8 down;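 note: cultures grown under basal conditions with no added stressor; test concentration not given here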

z-score, inactive:
CC(C)(C)OC(=O)CC[C@]1(C(=O)N2CCCCC2)COC(c2ccc(OCCCO)cc2)=N1 -0.398, O=C1[C@@]23C=C(Br)[C@H](C[C@@H]2COC3)[C@@]12CO2 0.254, O=C1C[C@@](C(=O)NCc2ccccc2)(c2ccc([N+](=O)[O-])cc2)[C@@H](c2ccc(CO)cc2I)N1CC12CC3CC(CC(C3)C1)C2 -0.229, O=C1C[C@@](C(=O)NCC(F)(F)F)(c2ccc([N+](=O)[O-])cc2)[C@@H](c2ccc(CO)cc2)N1CC12CC3CC(CC(C3)C1)C2 0.419, CN1C(=O)C2C=CC(C(O)c3ccc(I)cc3)N(Nc3ccccc3)C2C1=O (stereo not given) -0.0359, COc1cc(C(O)C2C=CC3C(=O)N(Cc4ccccc4)C(=O)C3N2n2cnnc2)cc(OC)c1OC (stereo not given) -1.27, C=C(COC)/C(=C/C[C@@H](OC(=O)c1ccncc1)c1ccccc1OCCO)c1cc(C(=O)OC)ccc1OC 0.0248, CC(C)C[C@@H]1NC(=O)[C@@]23C(=O)N[C@@H](Cc4ccccc4)C2[C@H](C)[C@@]2(C)O[C@H]2C3/C=C/C/C=C\CNC(=O)[C@@H](C)NC1=O (stereo not given in full) -1.08, CCCNC(=O)[C@@]1(Sc2ccc(C)cc2)CC(=O)N(C(C)C)[C@@H]1c1ccc(CO)cc1I 0.29, CN1C(=O)C2C(C1=O)C1C=C(CCCO)C2C(c2cccs2)N1Cc1cc2c(cc1Br)OCO2 (stereo not given) 0.0034, C=C(CCCC)/C(=C/C[C@H](OC(C)=O)c1ccc(OCCO)cc1)c1cc(C(=O)OC)ccc1OC -0.0587, COC(=O)[C@@]1(Cc2ccc(OC)cc2)[C@H]2c3cc(C(=O)N4CCCC4)n(Cc4ccc(OC(F)(F)F)cc4)c3C[C@H]2CN1C(=O)c1ccccc1 0.755, CS(=O)(=O)CCOC(=O)C1=CC(CCCO)=CC(C2CC2)N(Cc2cccc(OC(F)(F)F)c2)C=C1C(=O)OCCS(C)(=O)=O (stereo not given) 0.416, COC(=O)C1=CC(CCCO)=CC(C)N(Cc2cccc(OC(F)(F)F)c2)C=C1C(=O)OC (stereo not given) 0.0728, [N-]=[N+]=NCc1ccccc1[C@@H]1OC(c2ccc(OCCCO)cc2)=N[C@]1(Cc1ccccc1)C(=O)NCCN1CCOCC1 1.89, CC(C)C(=C=CC[C@@H](O)c1cccc(OCCO)c1)C[C@@H](O)c1ccccn1 0.488, O=C(NCC(O)CO)[C@@]1(CCS(=O)(=O)c2ccccc2)COC(c2ccc(OCCCO)cc2)=N1 (stereo not given in full) 1.29, CCOC(=O)C1=C[C@@H](c2ccccc2)N(S(=O)(=O)c2ccc(C)cc2)[C@H]1c1ccccc1 0.398, CC(C)OC(=O)CC(=O)CC(O)c1ccc([N+](=O)[O-])cc1 (stereo not given) 0.0857, COC(=O)C1N=C(c2ccc(OCCCO)cc2)N(c2ccccc2)O1 (stereo not given) 0.061, NC(=O)NCC#Cc1ccc2c(c1)[C@]1(C(=O)N2)[C@H](C(=O)N2CCN(c3ncccn3)CC2)[C@H]2C(=O)O[C@H](c3ccccc3)[C@H](c3ccccc3)N2[C@@H]1c1ccc(OCCO)cc1 3.91, [N-]=[N+]=Nc1ccccc1C[C@]1(C(=O)O)N=C(c2ccc(OCCCO)cc2)O[C@H]1c1ccccc1 -0.1, C=C(/C(=C/C[C@@H](OC(C)=O)c1ccc(OCCO)cc1)c1cc(C(=O)OC)ccc1OC)C(C)C 0.492, COc1ccc(NC(=O)O[C@H]2[C@@H]3OC(=O)[C@H](Cc4cccc(Br)c4)C/C=C/C[C@@H](Cc4cccc(Br)c4)C(=O)O[C@H]3[C@@H](OC)O[C@@H]2CO)cc1 0.604, [N-]=[N+]=NCc1ccccc1[C@H]1OC(c2ccc(OCCCO)cc2)=N[C@@]1(CCS(=O)(=O)c1ccccc1)C(=O)NCc1ccccc1 2.19, COc1cc(NN2C(C(O)C3CCCCC3)C=CC3C(=O)N(C)C(=O)C32)cc(OC)c1OC (stereo not given) 0.668, O=C1[C@@H]2[C@@H](CC(COc3ccccc3)=C3[C@@H](CCc4ccccc4)OB(O)C[C@@H]32)C(=O)N1Cc1ccccc1 -0.0775, O=C1OCCC=C[C@H]2OC34C=CCN(c5ccc(Cl)cc5)C(=O)[C@H]3N(CCCCCCO)C(=O)[C@@H]4C12 (stereo not given in full) 0.311, CCOC(=O)C[C@H]1[C@H](OC(=O)c2ccccc2-c2ccccc2)[C@@H](NC(=O)c2ccc3ccccc3n2)c2cc(OCCCO)ccc2N1C(=O)c1ccccc1 1.01, COC(=O)[C@@]1(Cc2ccc(OC)cc2)[C@H]2c3cc(C(=O)N4CCCC4)n(Cc4ccc(S(C)(=O)=O)cc4)c3C[C@H]2CN1C(=O)c1ccccc1 0.115, C=C[C@@H](C)[C@@H](OC(=O)Nc1ccc(SC)cc1)c1ccc(OCCO)cc1 0.296, NCCCCCNC(=O)[C@@H]1C[C@@H]2C(=O)N3CCC[C@H]3C(=O)N2[C@@H]1c1ccc(O)cc1 0.801, O=C1OCCC/C=C\[C@H]2OC34C=CCN(c5ccc6ccccc6c5)C(=O)[C@H]3N(CCCO)C(=O)[C@@H]4C12 (stereo not given in full) -1.1, CC(=O)NCCCC[C@@H]1NC(=O)[C@@H]2C[C@H](C(=O)NCCCCCCN)[C@H](c3cccc(OCCO)c3)N2C1=O -0.158, COCCOC(=O)N1C(=O)[C@@]2(c3cc(C#CCNC(N)=O)ccc31)[C@H](c1ccc(OCCO)cc1)N1[C@H](c3ccccc3)[C@H](c3ccccc3)OC(=O)[C@H]1[C@@H]2C(N)=O 2.4
